# In the library only some 7% were active in any assay of this set; here they are far more common.
# S2 tox: reduces viability in counter-screen for ATXN expression inhibitors; Potency, µM (titrated, usually from 56.7 µM), hits mostly cytotoxic; AID 651635; actives 0.49% (n = 400,000); S2 cells (HEK-293 line with an ATXN2-luciferase reporter) viability, CellTiter-Fluor protease fluorescence, 24 h; also: potency is read from the fitted curve at half-maximal effect; nearly all actives have a fitted effect of over 40% in size
# D3 ag: D3 dopamine receptor (human) agonism; P35462; D3R DiscoveRx beta-arrestin cells, luminescence, 90 min; max activation, %; actives 0.58% (n = 410,000); in the data active = max activation above about 30%; also: 0% is about no effect
# Target sequence (P35462 whole entry, looked up): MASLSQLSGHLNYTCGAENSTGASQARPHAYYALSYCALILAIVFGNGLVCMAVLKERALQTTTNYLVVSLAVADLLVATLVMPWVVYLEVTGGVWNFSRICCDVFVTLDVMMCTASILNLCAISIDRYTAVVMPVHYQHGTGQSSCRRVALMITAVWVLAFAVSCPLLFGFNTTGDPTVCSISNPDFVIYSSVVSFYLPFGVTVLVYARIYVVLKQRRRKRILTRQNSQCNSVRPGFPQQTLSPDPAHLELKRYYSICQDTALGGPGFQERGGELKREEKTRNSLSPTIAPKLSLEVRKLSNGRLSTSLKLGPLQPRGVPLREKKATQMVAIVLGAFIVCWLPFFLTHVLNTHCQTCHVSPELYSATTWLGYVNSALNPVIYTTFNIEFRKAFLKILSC
#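 Cells at 1500/well, incubated overnight, then treated with pinned compounds (dopamine as control) for 90 min at 37 degrees C. DiscoveRx reagent added for 30 - 60 minutes at room temperature; luminescence read.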
# IL-1B inflam inh: blocks inflammasome-driven IL-1 beta release | THP-1 LPS/ATP IL-1B secretion, AlphaLISA, 16 h; stronger effect = lower value | activity change, % at 57.5 µM | actives 4.7% (n = 360,000) | AID 743279; in the data active = activity change below about -50%; inconclusive = mostly about -30% to -49%; also: % is scaled to controls: 0 for no effect and ±100 for the full control effect
#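 Secreted IL-1B measured by AlphaLISA bead assay after 16 h compound exposure of THP-1 cells; compounds (final up to 57.5 uM) added 1 h before LPS (250 ng/mL) and ATP (1.25 mM) stimulation; lower signal means less secretion.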
# ATXN2 expr inh: ATXN2 expression inhibition; HEK-293 ATXN2-luciferase reporter, luminescence, 24 h; Potency, µM (doses to about 57 µM), inactives show at the highest dose activity change, negative = inhibition, hits mostly inhibitors; actives 0.72% (n = 360,000); also: potency is read from the fitted curve at half-maximal effect; % is scaled to controls: 0 for no effect and ±100 for the full control effect; nearly all actives have a fitted effect of over 55% in size
#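 ATXN2-luciferase reporter cells (luciferase flanked by upstream and downstream ATXN2 gene portions) were treated 24 h at 37 °C with compounds at up to 57 uM. SteadyGlo luminescence gave expression; GF-AFC fluorescence gave viability.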
# Integrin act MD: integrin-mediated muscular dystrophy alleviation activation | alpha7betagal myoblasts, beta-gal FDG fluorescence, 48 h | Potency, µM (titrated, usually from 38.3 µM), inactives show top-dose activation, most hits filed as activators | actives 0.064% (n = 350,000) | AID 624291;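 also: potency is read from the fitted curve at half-maximal effect; 100% = response of the positive control SU9516; nearly all actives have a fitted effect of over 60% in size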
#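 Alpha7betagal+/- myoblasts (passage 13) were plated 16-24 hr, then exposed to compounds (1:260 dilution of DMSO stock) for 48 hours at 37C. After MPER lysis, β-galactosidase reporter activity was read as FDG fluorescence (ex 480/em 540) after 30 minutes.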
# D3 antag: D3 dopamine receptor (human) antagonism. actives 2.5% (n = 360,000). P35462. max response, negative = inhibition, %. D3R cells, DiscoveRx beta-arrestin luminescence, antagonist mode; stronger effect = lower value; in the data active = max response below about -50%; inconclusive = no clear call, values can overlap the other calls; also: % is scaled to controls: 0 for no effect and ±100 for the full control effect
#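 Cells plated overnight at 1500 cells/well, then exposed to library compounds with dopamine controls for 90 minutes at 37 degrees C. DiscoveRx reagent added for 30–60 minutes at room temperature; luminescence read, quantitative HTS format.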
# * hit, by the source's call; i = inactive; ? = inconclusive; / = no result given; [ ] = remark or other dose. Unless noted, calls follow the shape of the dose curve; as a rule, active = well fitted curve in the direction sought with a large enough effect; inconclusive = small, poorly fitted or top-dose-only effect, or another doubt; inactive = no such curve, though single readings can be large; an effect the other way counts as inactive or inconclusive.
SMILES,S2 tox,D3 ag,IL-1B inflam inh,ATXN2 expr inh,Integrin act MD,D3 antag
CCN(CC)c1ccc(/C=N/NC(=O)C2CC2)cc1,i,3,-13,0%,-1%,-6
COC(=O)[C@]12CCCCC=C1N(Cc1ccccc1)C(=O)[C@H](CC(=O)N1CCN(C(=O)c3ccco3)CC1)C2,?,6,-3,-1%,/,31
COc1cc(OC)c(C(=O)NNC(=O)CN(C)S(=O)(=O)c2ccc(Cl)cc2)cc1OC,i,2,9,-7%,-13%,4
CCCN(N=Nc1cccc([N+](=O)[O-])c1)c1cccc([N+](=O)[O-])c1,i,-2,-51*,?,-19%,-11
O=C(c1ccccc1)c1ccc(OCCCCN2CCCCC2)cc1,i,-4,-11,-2%,-13%,-87*
OC(COCc1ccc2c(c1)OCO2)CN1CCC(Cc2ccccc2)CC1 (stereo not drawn),i,-12,-71*,-7%,-34%,-13
Cc1occc1C(=O)N/N=C/c1ccc(Cl)c([N+](=O)[O-])c1,i,-6,-72*,46%,-22%,-20
Cc1c2c(cc3c1[nH]c1ccccc13)C=NCC2,?,2,-73*,?,-70%,-2
C=CCSC1=NC(=O)/C(=C/c2cccs2)S1,?,-1,-100*,-18%,28%,-10
CCNC(=S)NNC(=O)c1ccoc1C,i,-2,2,4%,1%,4
Cc1nn(-c2ccccc2)c(C)c1/C=N/n1c(-c2ccncc2)n[nH]c1=S,i,-8,0,/,-24%,-52*
Nc1cc2[nH]c(=O)c3ccccc3c2cc1Br,i,-12,0,1%,-13%,0
CCNC(=O)NC(=O)CSc1nc2ccccc2n1CC(C)C,?,3,29,6%,19%,23
Nc1ccccc1Nc1cccc(C(F)(F)F)c1,i,-1,-157*,?,-30%,4
Cc1cccc2sc(N(CCCN(C)C)C(=O)COc3ccc(Cl)cc3)nc12,i,6,-60*,-38%,-13%,2
O=[N+]([O-])c1cccc(N=NN(CCO)c2cccc([N+](=O)[O-])c2)c1,i,-6,4,-14%,1%,26
Cc1cc(OCCCN2CCC(C(O)(c3ccccc3)c3ccccc3)CC2)ccc1Br,22µM*,-9,-75*,32µM*,/,0
O=C(COc1cc2oc(=O)c3c(c2cc1Cl)CCCC3)NCC1CCC(C(=O)O)CC1 (stereo not drawn),i,-13,22,9%,7.1µM*,13
CCc1cccc(NC(=O)CN(C)S(=O)(=O)c2cnc[nH]2)c1,i,4,20,-4%,3%,-52*
O=C(C1CCCO1)N1N=C(c2ccc(Br)cc2)CC1c1ccco1 (stereo not drawn),i,2,?,-8%,-18%,3
Cc1cc(OCC(=O)NC2CCN(Cc3ccccc3)CC2)c2c(C)cc(=O)oc2c1,i,-20,-14,2%,1%,-63*
COC(=O)c1cn(C(=O)c2ccc(OC)cc2)c2ccccc12,i,-6,8,-20%,23%,-15
O=C(NC(c1ccc(-c2ccccc2)cc1)c1cnccn1)C1CCN(Cc2ccc(Oc3ccccc3)cc2)CC1 (stereo not drawn),?,-20,-52*,?,/,-54*
COc1ccc2nc3cc(Cl)ccc3c(C#N)c2c1,i,6,18,1%,-4%,0
Cc1ccc(CC(=O)NCC2CCCCC2)cc1,i,11,-9,/,27%,-2
SMILES,S2 tox,D3 ag,IL-1B inflam inh,ATXN2 expr inh,Integrin act MD,D3 antag
CC1(C)NC(=O)N(CC(O)COc2cc3ccccc3cc2C(=O)N2CCCCC2)C1=O (stereo not drawn),i,-5,9,4%,1%,3
CCn1c(=O)c2cc(C(=O)N(C)CC(OC)OC)sc2c2ccccc21,i,4,11,/,8%,10
COc1cccc2sc(N(CCN(C)C)C(=O)c3ccc(S(=O)(=O)N4CCCC4)cc3)nc12,i,-6,i,-14%,-20%,-28
Cn1c(CCNC(=O)c2ccc(F)cc2)nc2ccccc21,i,-8,-25,-10%,-9%,-66*
CCOc1nc(NC(=O)NS(=O)(=O)c2ccccc2F)nc(-c2ccccc2)n1,i,2,-10,25%[11.3 µM],6%,9
FCCCOc1ccc(-c2nccc(-c3ccc(Br)cc3)n2)cc1,i,1,-16,-15%,23%,6
O=C(c1ccc(S(=O)(=O)c2ccc(F)cc2)c([N+](=O)[O-])c1)N1CCCCCC1,?,7,-103*,?,-53%,-10
CC1CC2=C(C(=O)O1)C(c1ccc(Cl)cc1)Nc1ccccc1N2 (stereo not drawn),i,-4,-7,-18%,-4%,-52*
Cc1ccc(S(=O)(=O)CCC(=O)c2ccc(O)cc2O)cc1,i,5,-8,22%,-69%,-59*
COC(=O)c1ccc(OCC(=O)NCCC2=CCCCC2)c(OC)c1,i,1,-27,/,-12%,-4
CCOC(=O)C1=C(CSc2nc3ccccc3s2)NC(=O)NC1c1cc(C)ccc1C (stereo not drawn),?,31*,?,-36%,-51%,34
COc1cccc(/C=C2\SC(=S)N(CCCC(=O)N3CCCC3)C2=O)c1,?,-1,-91*,-23%,-12%,-12
O=S(=O)(NC(=S)NC1CCCCC1)c1cccs1,i,4,11,4%,8%,-5
O=C(/C=C/c1ccccc1)NC(=S)Nc1ccccc1,i,-15,-61*,11%,-2%,0
c1ccc(-c2nc(-c3ccccn3)no2)cc1,i,-8,22,4.5µM*,1%,-12
C[C@@H](Oc1cc(-n2cnc3ccc(CN4CCN(C)CC4)cc32)sc1C(N)=O)c1ccccc1C(F)(F)F,/,/,/,31µM*,/,/
CCOc1ccc(S(=O)(=O)NCCC(=O)NCC(c2cccs2)N2CCOCC2)cc1 (stereo not drawn),?,2,31,-15%,2.2µM*,3
O=C(O)CC(NCc1ccco1)C(=O)Nc1cccc(O)c1 (stereo not drawn),i,-11,1,0%,9%,2
CCc1ccc(OC2(C)CCN(Cc3ccc(SC)cc3)C2)cc1 (stereo not drawn),i,-24,-7,-10%,/,-60*

# Screening results as filed in PubChem.
